Screens: PubChem BioAssay, National Center for Advancing Translational Sciences (NCATS)
This is a sample that favours compounds with a hit; in the whole collection about 8.1% have one here.
SW480 rerep – A quantitative high throughput screen for small molecules that induce DNA re-replication in SW480 colon adenocarcinoma cells. SW480 DNA re-replication, Hoechst DNA content imaging, 48 h. AID 624297, 2012. Potency, µM (titrated, usually from 46.1 µM), without a hit: at the highest dose re-replication activation, actives largely listed as activators. hit rate 1.8% among 340,000; also: % of control where 0% means no effect; nearly all actives have a fitted effect of over 55% in size
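Compounds, transferred as 23 nL by pin tool, were incubated with cells for 48 hr; DNA content per nucleus was then quantified by Hoechst staining and fluorescence plate imaging.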
MCF10A rerep – A quantitative high throughput screen for small molecules that induce DNA re-replication in MCF 10a normal breast cells; MCF 10A DNA re-replication, Hoechst nuclear intensity, 48 h; Potency, µM (doses to about 46.1 µM), for inactives: at the top dose activity, positive = re-replication, actives largely listed as activators; hit rate 2.9% among 350,000; also: % of control where 0% means no effect; nearly all actives have a fitted effect of over 50% in size
ELG1 repair inh – qHTS screen for small molecules that inhibit ELG1-dependent DNA repair in human embryonic kidney (HEK293T) cells expressing luciferase-tagged ELG1; HEK293T ELG1-luciferase reporter, luminescence, 16 h; DNA damage induced by 5-fluorouridine; Potency, µM (highest dose often 46.1 µM), without a hit: at the top dose activity change, negative = inhibition, usual class: inhibitors; hit rate 2.3% among 330,000; also: % is scaled to controls: 0 for no effect and ±100 for the full control effect; nearly all actives have a fitted effect of over 55% in size
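Quantitative HTS, concentration-response format. 2,000 cells/well co-treated with 5-fluorouridine and compound, 16 hr in 5% CO2 at 37 °C; ONE-Glo luminescence read after 30 min.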
KB-3-1 tox – qHTS assay for MDR1-selective chemotherapeutics: Primary screen using the parental adenocarcinoma cell KB-3-1. KB-3-1 viability, CellTiter-Glo ATP luminescence, 72 h. Potency, µM (highest dose often 46.1 µM), actives largely listed as cytotoxic. hit rate 1.4% among 400,000. AID 1347075, 2019; also: % is scaled to controls: 0 for no effect and ±100 for the full control effect; nearly all actives have a fitted effect of over 60% in size
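Cytotoxicity in the drug-sensitive parental line KB-3-1 was scored as loss of CellTiter-Glo luminescence following 72 h incubation with compound. Values come from curve fitting of normalized concentration-response data.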
KB-V1 cytotox – qHTS assay for MDR1-selective chemotherapeutics: Primary screen using the drug-selected MDR subline cells KB-V1 | KB-V1 MDR cells viability, CellTiter-Glo, 72 h | hit rate 3.4% among 400,000 | AID 1347076, 2019 | Potency, µM (top dose mostly 46.1 µM), usual class: cytotoxic; also: % is scaled to controls: 0 for no effect and ±100 for the full control effect; nearly all actives have a fitted effect of over 60% in size
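Readout: CellTiter-Glo luminescence, 10 min after addition. Cells: KB-V1 MDR subline, 72 h at 37 degrees C with compound. Analysis: corrected, normalized data fitted to concentration-effect curves.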
* marks the source's active call; other numbers are inactive results; [ ] = dose if it differs, or a comment. Calls follow the shape of the dose curve; as a rule, active = well fitted curve in the direction sought with a large enough effect; inconclusive = small, poorly fitted or top-dose-only effect, or another doubt; inactive = no such curve, though single readings can be large; an effect the other way counts as inactive or inconclusive. Potency is read from the fitted curve at half-maximal effect.

What do the screens show for `COc1ccc(OC)c(CN2CCC(Cc3ccccc3)CC2)c1`?
SW480 rerep: 4.8%; MCF10A rerep: 22.3%; ELG1 repair inh: -12.9%; KB-3-1 tox: inactive; KB-V1 cytotox: inactive

Results for COc1ccc(-c2ccc3oc(-c4ccsc4)cc(=O)c3c2)cc1F ?
SW480 rerep: -3.1%; MCF10A rerep: 19.7%; ELG1 repair inh: inconclusive; KB-3-1 tox: inactive; KB-V1 cytotox: inconclusive

How did O=C(CNCc1ccc(Cl)cc1)Nc1ccc(C(=O)N2CCCCC2)cc1 do in these assays?
SW480 rerep: -7.1%; MCF10A rerep: 0.0%; ELG1 repair inh: 3.2%; KB-3-1 tox: inactive; KB-V1 cytotox: inactive

Results for COc1cc(C2C3=C(Nc4ncnn42)c2ccccc2CC3)cc(OC)c1OC (stereo unspecified) ?
SW480 rerep: 0.82µM*; MCF10A rerep: inconclusive; ELG1 repair inh: 2.7%; KB-3-1 tox: 0.291µM*; KB-V1 cytotox: 0.651µM*

What do the screens show for `COc1ccccc1N1CCN(C(=O)c2ccc(N3CCCCS3(=O)=O)cc2)CC1`?
SW480 rerep: -1.6%; MCF10A rerep: -0.8%; ELG1 repair inh: inconclusive; KB-3-1 tox: inactive; KB-V1 cytotox: inactive

How did COc1cc2c(cc1OC)CN(C(=O)CCOc1ccccc1)CC2 do in these assays?
SW480 rerep: inconclusive; MCF10A rerep: inconclusive; ELG1 repair inh: -22.9%; KB-3-1 tox: inactive; KB-V1 cytotox: inconclusive

Results for O=C(Nc1ccccc1C(F)(F)F)c1noc2c1CCCC2 ?
KB-3-1 tox: inactive; KB-V1 cytotox: inactive

How did Cc1ccc2c(c1)-c1nc(-c3ccc4c(c3)NC(=O)CO4)cc(-c3ccc(Cl)cc3)c1CO2 do in these assays?
KB-3-1 tox: inactive; KB-V1 cytotox: inactive

How did COc1ccc(S(=O)(=O)n2nc(OCc3cccs3)cc2N)cc1 do in these assays?
SW480 rerep: -14.0%; MCF10A rerep: 12.1%; ELG1 repair inh: -18.9%; KB-3-1 tox: inactive; KB-V1 cytotox: 20.6µM*

What do the screens show for `Cn1c(SCC(=O)N2CCN(c3ccccc3)CC2)nnc1-c1ccncc1`?
SW480 rerep: -2.8%; MCF10A rerep: 1.2%; ELG1 repair inh: -2.3%; KB-3-1 tox: inactive; KB-V1 cytotox: inactive

What do the screens show for `Cc1cc(NC(=O)c2ccccc2F)on1`?
SW480 rerep: 20.6µM*; MCF10A rerep: 2.5%; ELG1 repair inh: inconclusive; KB-3-1 tox: inactive; KB-V1 cytotox: inactive

What do the screens show for `Fc1ccc(-c2noc3ncnc(NC4CCCCC4)c23)cc1`?
KB-3-1 tox: inactive; KB-V1 cytotox: inactive

Results for Cc1onc(-c2c(F)cccc2Cl)c1C(=O)NC(=S)NC1CCS(=O)(=O)C1 (stereo unspecified) ?
SW480 rerep: 0.2%; MCF10A rerep: 16.9%; ELG1 repair inh: -8.6%; KB-3-1 tox: inactive; KB-V1 cytotox: 23.1µM*

How did C/C(=N\OCC(=O)N/N=C/c1ccc(C)cc1O)c1cccs1 do in these assays?
SW480 rerep: 6.51µM*; MCF10A rerep: 4.11µM*; ELG1 repair inh: -17.4%; KB-3-1 tox: inactive; KB-V1 cytotox: inconclusive

Results for CCOc1ccc(NC(=O)CN2CCN(CC(=O)Nc3ccc(C(N)=O)cc3)CC2)cc1 ?
SW480 rerep: -1.4%; MCF10A rerep: -1.8%; ELG1 repair inh: 7.5%; KB-3-1 tox: inactive; KB-V1 cytotox: inactive

What do the screens show for `N#Cc1ccc(N2CCN(S(=O)(=O)c3ccc4c(c3)CC(=O)N4)CC2)cc1`?
KB-3-1 tox: inconclusive; KB-V1 cytotox: inactive

How did CN(C)C=NC1=NN(c2cccc(C(F)(F)F)c2)CC1 do in these assays?
SW480 rerep: -3.8%[9.22 µM]; MCF10A rerep: 13.7%; ELG1 repair inh: inconclusive; KB-3-1 tox: 20.6µM*; KB-V1 cytotox: 2.06µM*

What do the screens show for `Cc1ccc(NC(=O)CSc2ccccc2NC(=O)c2ccccc2)cc1Cl`?
SW480 rerep: 5.1%; MCF10A rerep: 20.6µM*; ELG1 repair inh: inconclusive; KB-3-1 tox: inactive; KB-V1 cytotox: inconclusive
